According to PubChem BioAssay AID720597 (Broad Institute, 2013):
Measured potencies and affinities stand elsewhere. The source made the active and inactive calls.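 The calls were made as follows: active = fitted half-maximal dose no more than twice the top valid tested dose, for compounds that lower signal; inconclusive = fit invalid, or curve flat with activity between -70 and -30; inactive = potency past limit, curve flat within ±30, or signal increasing.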

Biological target: NAD-dependent protein deacylase sirtuin-5, mitochondrial (Homo sapiens) (UniProt Q9NXA8)
Assay: SIRT5 deacylase inhibitors, dose response, biochemical, fluorescence imaging, cherry-pick, set 6 (AID 720597);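 also: lower AMC signal can also come from blocking the trypsin step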
Conditions: Purified SirT5, succinyl-peptide-AMC/trypsin fluorescence; series mostly up to 15 µM

Sequence of NAD-dependent protein deacylase sirtuin-5, mitochondrial (Homo sapiens) (Q9NXA8 whole entry, looked up): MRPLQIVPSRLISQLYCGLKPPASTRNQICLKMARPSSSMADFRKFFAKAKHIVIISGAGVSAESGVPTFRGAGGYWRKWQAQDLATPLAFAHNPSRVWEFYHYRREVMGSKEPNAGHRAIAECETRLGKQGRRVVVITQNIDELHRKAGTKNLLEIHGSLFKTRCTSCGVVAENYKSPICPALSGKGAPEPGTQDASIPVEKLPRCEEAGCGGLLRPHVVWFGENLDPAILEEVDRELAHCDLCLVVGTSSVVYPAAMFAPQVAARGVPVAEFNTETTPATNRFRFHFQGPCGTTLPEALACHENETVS

outcome, inactive:
C[C@@H]1CN([C@@H](C)CO)C(=O)c2c(c3ccccc3n2C)-c2ccccc2CO[C@@H]1CN(C)Cc1cccc2c1OCCCO2
COc1cccc(S(=O)(=O)N(C)C[C@H]2Oc3cc(C4=CCCCC4)ccc3S(=O)(=O)N([C@H](C)CO)C[C@@H]2C)c1
COc1ccc(S(=O)(=O)Nc2ccc3c(c2)C(=O)N([C@H](C)CO)C[C@@H](C)[C@H](CN(C)S(=O)(=O)c2ccc(Cl)cc2)OCCCC[C@H](C)O3)cc1
COc1ccc(C#Cc2ccc([C@H]3[C@@H](CO)N4C(=O)CN(C(=O)c5cccnc5)C[C@H]34)cc2)cc1
C[C@H]1CN([C@@H](C)CO)S(=O)(=O)c2ccc(-c3cccc(F)c3)cc2O[C@@H]1CN(C)C(=O)Nc1cc(F)ccc1F
Cc1noc(C)c1NC(=O)Nc1cccc2c1O[C@@H](CN(C)Cc1ccc(Oc3ccccc3)cc1)[C@@H](C)CN([C@@H](C)CO)C2=O
C[C@H](CO)N1C[C@H](C)[C@H](CN(C)C(=O)Nc2ccc(F)cc2)Oc2ccc(NC(=O)Nc3ccc(F)cc3)cc2C1=O
O=C(CSc1nnc(-c2ccco2)n1-c1ccccc1)Nc1ccc(F)cc1
C[C@H](CO)N1C[C@H](C)[C@@H](CN(C)Cc2ccccc2F)Oc2cc(C#CC3CC3)ccc2S1(=O)=O
CO[C@H]1CN(C)C(=O)c2cc(NC(=O)c3ccccc3F)ccc2OC[C@@H](C)NC[C@@H]1C
C[C@H](CO)N1C[C@H](C)[C@H](CN(C)C(=O)Nc2ccc(F)cc2)Oc2cc(/C=C/c3ccccc3)ccc2S1(=O)=O
